Results published in PubChem BioAssay.
A number with no mark means an inactive call.

Target: Dihydroorotate dehydrogenase (quinone), mitochondrial (Plasmodium falciparum (isolate 3D7)) (UniProt Q08210)
Experiment: PfDHODH enzyme inhibitors, primary screen, biochemical, C-terminal His tag, absorbance 600 nm (AID 1175);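 further: recombinant parasite enzyme with a five histidine tag at its C terminus; test concentration not given here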
Conditions: DCIP absorbance 600 nm, higher = more signal, called active from +8 up or from −8 down

Dihydroorotate dehydrogenase (quinone), mitochondrial (Plasmodium falciparum (isolate 3D7)), sequence (Q08210 whole entry, looked up): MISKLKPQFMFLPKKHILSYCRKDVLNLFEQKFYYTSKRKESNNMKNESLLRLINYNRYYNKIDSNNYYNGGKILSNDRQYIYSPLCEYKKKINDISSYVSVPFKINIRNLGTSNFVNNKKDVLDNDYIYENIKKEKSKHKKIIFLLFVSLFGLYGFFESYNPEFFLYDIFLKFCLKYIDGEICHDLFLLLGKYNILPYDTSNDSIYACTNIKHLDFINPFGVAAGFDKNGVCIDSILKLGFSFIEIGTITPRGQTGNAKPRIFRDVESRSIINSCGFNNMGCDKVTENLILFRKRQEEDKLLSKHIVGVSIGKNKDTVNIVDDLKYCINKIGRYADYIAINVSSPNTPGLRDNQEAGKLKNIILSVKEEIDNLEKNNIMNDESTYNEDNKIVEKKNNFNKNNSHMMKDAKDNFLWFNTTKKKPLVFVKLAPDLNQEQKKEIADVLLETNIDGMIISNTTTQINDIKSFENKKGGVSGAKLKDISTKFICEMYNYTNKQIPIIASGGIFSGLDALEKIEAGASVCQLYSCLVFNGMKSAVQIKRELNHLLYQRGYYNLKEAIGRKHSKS

Q: With `NC(=O)[C@@]1(Cc2ccccc2)COC(c2ccc(OCCCO)cc2)=N1` as the compound, how does the composite z-score read?
A: 1.86

Q: Which composite z-score does the source give for `CCOC(=O)C[C@H]1[C@H](OC(=O)c2ccc(C(=O)c3ccccc3)cc2)[C@@H](NC(=O)c2ccc3ccccc3n2)c2cc(OCCCO)ccc2N1C(=O)Cc1ccc(OC)cc1` here?
A: -0.0608

Q: Which composite z-score does the source give for `COC(=O)[C@@H]1N=C(c2ccc(OCCCO)cc2)O[C@@H]1c1ccccc1` here?
A: -0.103

Q: `CCOc1cc(C(O)C2C=CC3C(=O)NC(=O)C3N2Nc2ccc(Cl)cc2Cl)ccc1O` (stereo not given) was tested. Which composite z-score did it give?
A: 0.0681

Q: With `CCOC(=O)C=Cc1cccc(C)c1O` as the compound, how does the composite z-score read?
A: -0.892

Q: For `COC(=O)[C@@]1(Cc2ccc(OC)cc2)[C@H]2c3cc(C(=O)N4CCCC4)n(CCO)c3C[C@H]2CN1C(=O)c1ccccc1`, which composite z-score is on record?
A: -0.203

Q: How did the composite z-score turn out when `CC1=C2[C@@H](CCc3ccccc3)OB(O)C[C@@H]2[C@@H]2C(=O)N(Cc3ccccc3)C(=O)[C@@H]2C1` was run?
A: -1.71

Q: For `C=CC[C@@H](OC(=O)Nc1ccc(SC)cc1)c1ccc(O)c(F)c1`, which composite z-score is on record?
A: -1.9

Q: Which composite z-score does the source give for `COCCCNC(=O)[C@@]1(CCC(=O)OC(C)(C)C)N=C(c2ccc(OCCCO)cc2)O[C@H]1c1ccccc1N=[N+]=[N-]` here?
A: -0.291

Q: For `CCOC(=O)C[C@H]1[C@H](OC(=O)c2cc3ccccc3oc2=O)[C@@H](NC(=O)CC(C)C)c2cc(OCCCO)ccc2N1C(=O)c1ccc2ccccc2n1`, which composite z-score is on record?
A: 0.544

Q: `Cc1ccc(C(C)CC(O)C2C=CC3C(=O)N(c4ccccc4)C(=O)C3N2Nc2ccccc2)o1` (stereo not given) was tested. Which composite z-score did it give?
A: -0.478

Q: Which composite z-score does the source give for `CN(C)c1ccc(C(O)C2C=CC3C(=O)NC(=O)C3N2Nc2ccccn2)cc1` (stereo not given) here?
A: 0.957

Q: With `CCCCN1CC=CC23O[C@@H]4/C=C\CCCOC(=O)C4[C@H]2C(=O)N(CCO)[C@@H]3C1=O` (stereo not given in full) as the compound, how does the composite z-score read?
A: 0.538

Q: Which composite z-score does the source give for `COc1ccc([Si](C)(C)[C@@H]2[C@@H](CCO)O[C@]3(C(=O)N(Cc4ccccc4)c4ccc(N5C(=O)c6cccc7cccc5c67)cc43)[C@H]2C)cc1` here?
A: -0.488

Q: How did the composite z-score turn out when `Oc1ccc2cc[n+](Cc3cc4c(cc3Br)OCO4)cc2c1` was run?
A: -0.625

Q: For `CCCNC(=O)[C@@H]1c2ccccc2C(=O)N(Cc2ccc(OC(F)(F)F)cc2)[C@H]1c1ccc(CO)cc1`, which composite z-score is on record?
A: -0.966

Q: Which composite z-score does the source give for `COCCOC(=O)N1C(=O)[C@@]2(c3cc(C#CC4=CCCCC4)ccc31)[C@H](c1ccccc1OCCO)N1[C@H](c3ccccc3)[C@H](c3ccccc3)OC(=O)[C@H]1[C@@H]2C(=O)NC[C@H](O)c1ccccc1` here?
A: -0.158

Q: How did the composite z-score turn out when `O=C1N(CCS(=O)(=O)c2ccccc2)c2ccccc2[C@H]2OC(c3ccc(OCCCO)cc3)=N[C@@]12Cc1ccccc1` was run?
A: -0.0331

Q: With `[N-]=[N+]=Nc1ccccc1C[C@]1(C(=O)NCCN2CCOCC2)COC(c2ccc(OCCCO)cc2)=N1` as the compound, how does the composite z-score read?
A: 0.137

Q: How did the composite z-score turn out when `C=CC[C@@]1(C(=O)NCCCOC)N=C(c2ccc(OCCCO)cc2)O[C@@H]1c1ccccc1N=[N+]=[N-]` was run?
A: 1.05

Q: With `COC(=O)C1=CC(CCCO)=CC(c2ccc(CN3CCCC3)cc2)N(Cc2cccc(OC(F)(F)F)c2)C=C1C(=O)OC` (stereo not given) as the compound, how does the composite z-score read?
A: -2.65

Q: How did the composite z-score turn out when `CCCC=C(CCC)[C@@H](NC(=O)c1cccs1)c1ccc(C(=O)OC)cc1` was run?
A: 0.519

Q: For `CC1=C2[C@@H](CCc3ccccc3)OB(O)C[C@@H]2[C@@H]2C(=O)N(C)C(=O)[C@@H]2C1`, which composite z-score is on record?
A: -0.628

Q: Which composite z-score does the source give for `COCCOC(=O)N1C(=O)[C@@]2(c3cc(C#CC4(O)CCCCCC4)ccc31)[C@H](c1ccc(O)cc1)N1[C@H](c3ccccc3)[C@H](c3ccccc3)OC(=O)[C@H]1[C@@H]2C(=O)N1CCN(c2ncccn2)CC1` here?
A: 0.244

Q: With `COC(=O)[C@@]1(Cc2ccc(F)cc2)[C@H]2c3cc(C(=O)N(C)C)n(Cc4ccc(OC(F)(F)F)cc4)c3C[C@H]2CN1C(=O)c1ccccc1` as the compound, how does the composite z-score read?
A: -0.0384

Q: Which composite z-score does the source give for `C=CCNC(=O)[C@H]1[C@@H]2C(=O)O[C@@H](c3ccccc3)[C@@H](c3ccccc3)N2[C@@H](c2ccccc2OCCO)[C@]12C(=O)N(C(=O)OCCOC)c1ccc(C#CC3(O)CCCCCC3)cc12` here?
A: -1.12

Q: How did the composite z-score turn out when `C=C(COC)/C(=C/C[C@H](OC(=O)c1ccncc1)c1ccccc1OCCO)c1cc(C(=O)OC)ccc1OC` was run?
A: -2.32

Q: With `CC(C)c1ccc(NN2C(C(O)c3ccc(C#N)cc3)C=CC3C(=O)N(c4ccccc4)C(=O)C32)cc1` (stereo not given) as the compound, how does the composite z-score read?
A: -0.0438

Q: How did the composite z-score turn out when `CC(C)NC(=O)[C@@]1(c2ccc([N+](=O)[O-])cc2)CC(=O)N(C2CCCCC2)[C@@H]1c1ccc(CO)cc1` was run?
A: 1

Q: How did the composite z-score turn out when `CCOC(=O)C[C@H]1[C@H](OC(=O)Cc2ccc3c(c2)OCO3)[C@@H](NC(=O)c2ccc3ccccc3n2)c2cc(OCCCO)ccc2N1C(=O)c1ccccc1` was run?
A: -0.32

Q: For `O=c1cccc(-c2ccc([N+](=O)[O-])cc2)o1`, which composite z-score is on record?
A: -0.371

Q: Which composite z-score does the source give for `CC(C)N1C(=O)C[C@@](C(=O)O)(c2ccc([N+](=O)[O-])cc2)[C@H]1c1ccc(CO)cc1` here?
A: -1.24

Q: `CCCCCCCCCC(O)C1C=CC2C(=O)N(c3ccccc3)C(=O)C2N1Nc1cc(OC)c(OC)c(OC)c1` (stereo not given) was tested. Which composite z-score did it give?
A: -0.474

Q: With `COC(=O)[C@@]1(Cc2ccc(OC)cc2)[C@H]2c3cc(C(=O)N(C)C)n(Cc4ccc(C)o4)c3C[C@H]2CN1C(=O)c1ccccc1` as the compound, how does the composite z-score read?
A: 0.376

Q: `[N-]=[N+]=Nc1ccccc1C[C@]1(C(=O)NCC(O)CO)COC(c2ccc(OCCCO)cc2)=N1` (stereo not given in full) was tested. Which composite z-score did it give?
A: 1
